TGFb inhibitor – TGF-b pathway inhibition | 410,000 compounds, 1.2% hits | HepG2 CAGA-GFP TGF-b/SMAD3 reporter, GFP fluorescence, 18 h; TGF-beta stimulated, 500 pg/mL final | Potency, µM (titrated, usually from 46.1 µM), most hits filed as inhibitors | AID 588855; further: nearly all actives have a fitted effect of over 65% in size
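Smad-responsive CAGA-GFP expression was quantified in HEPG2 cells exposed to compounds and 500 pg/mL final TGF-beta for 18 h at 37 degrees C; unstimulated wells defined full inhibition.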
HepG2 viability – HepG2 cytotoxicity, counter-screen for TGF-b inhibitors; HepG2 CAGA-GFP viability, ATP luminescence, 18 h; Potency, µM (titrated, usually from 46.1 µM), usual class: cytotoxic; 410,000 compounds, 0.76% hits
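HepG2 CAGA-GFP cells (1000/well, DMEM with 1% FBS) received compound, then TGF-beta at 500 pg/mL final, and were incubated 18 hours at 37 degrees C. Viability was read by CellTiter-Glo luminescence. Media-only wells were set as complete cell-killing and DMSO as no toxicity.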
DT40 TDP1 no CPT – qHTS for Inhibitors of human tyrosyl-DNA phosphodiesterase 1 (TDP1): qHTS in cells in absence of CPT. DT40 Tdp1-/- hTDP1 cells, no CPT, ATP luminescence, 48 h. Potency, µM (titrated, usually from 46.2 µM), usual class: inhibitors. 420,000 compounds, 15% hits. AID 686978, 2013; further: nearly all actives have a fitted effect of over 55% in size
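Chicken DT40 Tdp1-/- cells stably complemented with human TDP1 were seeded at 400 cells/well with DMSO in place of 20 nM camptothecin. After compound pinning, cells grew at least 48 hr at 37 °C; viability read by CellTiter-Glo luminescence.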
TDP1 cell CPT – growth inhibition of DT40 Tdp1-/-;hTDP1 cells with camptothecin (screen for TDP1 inhibitors); chicken DT40 Tdp1-/-;hTDP1 cells + 20 nM CPT, ATP luminescence, 48 h; 420,000 compounds, 12% hits; Potency, µM (series often up to 46.2 µM), usual class: inhibitors; AID 686979; further: nearly all actives have a fitted effect of over 55% in size
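Cell growth measured by CellTiter-Glo luminescence after a minimum 48 h, 37 C compound exposure with 20 nM CPT in Tdp1-knockout DT40 cells stably expressing hTDP1, seeded 400/well; qHTS titration format.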
HT1080NT lethal – kills 2HG-producing HT-1080-NT fibrosarcoma cells; HT-1080-NT fibrosarcoma viability, CellTiter-Glo ATP luminescence, 48 h; 360,000 compounds, 1.6% hits; AID 686970; Potency, µM (highest dose often 46.1 µM), hits mostly cytotoxic;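 further: NT is the 2HG producing partner of a matched IDH1 knockdown line; nearly all actives have a fitted effect of over 55% in size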
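Viability of the 2HG-overproducing fibrosarcoma line after 48 hours of compound exposure at 37 degrees C was determined by luminescence with CellTiter-Glo, and concentration-effect curves were then fitted and categorized.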
HT1080 IDH1KD tx – kills HT-1080 cells with IDH1 knockdown. HT-1080 IDH1 knockdown viability, ATP luminescence, 48 h. Potency, µM (highest dose often 46.1 µM), hits mostly cytotoxic. 360,000 compounds, 2% hits
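% activity derives from luminescence (CellTiter-Glo), normalised to DMSO and no-cell wells. HT-1080-IDH1KD cells, 750/well, had 48 h compound exposure at 37 °C.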
Numbers stand for hits; n = inactive; u = inconclusive; x = no result given; [ ] = another dose, or the depositor's remark. Most compounds without a hit are left out; they make up all but 17% or so of the library. The call rests on the fitted dose curve; in most records, active means well fitted curve in the direction sought with a large enough effect; inconclusive means small, poorly fitted or top-dose-only effect, or another doubt; inactive means no such curve, though single readings can be large; an effect the other way counts as inactive or inconclusive.

SMILES	TGFb inhibitor	HepG2 viability	DT40 TDP1 no CPT	TDP1 cell CPT	HT1080NT lethal	HT1080 IDH1KD tx
CCc1ccc(NC(=O)C2CCN(S(=O)(=O)c3cccc(-c4noc(C)n4)c3)CC2)cc1	n	n	15µM	21µM	x	x
COCCn1c(-c2ccc(OC)cc2)cnc1SCC(=O)Nc1cccc2ccccc12	n	n	u	u	n	u
O=C(O)COc1ccccc1/C=N/NC(=O)CN1CCN(S(=O)(=O)c2ccc(Br)cc2)CC1	n	n	n	n	n	n
O=C(CN1CCCCC1)N/N=C/c1cc2ccccc2nc1Cl	n	n	u	u	n	n
COc1cccc(Nc2ncc3nc(-c4cccs4)c(=O)n(C[C@H]4CCCO4)c3n2)c1	x	x	n	u	x	x
CC(C)OCCCNC(=O)c1ccc2c(c1)NC(=O)c1ccccc1S2	u	n	n	n	n	u
COc1cccc(-n2c(SCC(N)=O)nc3c([nH]c4ccccc43)c2=O)c1	n	n	16µM	18µM	n	n
COc1ccc(CCNC(=O)CCc2cn(Cc3ccccc3Cl)c3ccccc23)c(OC)c1	u	n	16µM	u	x	x
COc1ccc(-c2cc([C@H]3[C@H]4C=CC[C@@H](C)[C@@H]4C(=O)N3Cc3ccccc3)ccc2F)cc1OC	u	n	13µM	23µM	n	n
COc1ccc(Br)cc1CNC(=O)C1CCCCN1S(=O)(=O)c1ccc(F)cc1 (stereo unspecified)	u	n	n	n	x	x
CCOc1ccc(N(CC(=O)N2CCN(C(=O)CN(c3ccc(OCC)cc3)S(C)(=O)=O)CC2)S(C)(=O)=O)cc1	n	n	n	n	n	n
O=C(CSc1cccc2cccc(Cl)c12)NC1=NCCS1	n	n	n	n	n	n
CN(C)c1ccc(C(CNS(=O)(=O)c2ccc(F)cc2)N2CCc3ccccc32)cc1 (stereo unspecified)	n	n	u	u	x	x
C=CC[C@@H](CC(=O)N(CCO)Cc1ccccc1)C(=O)N[C@H](C)COC(=O)[C@@H](CC=C)Cc1ccc(F)cc1	n	n	u	u	n	n
CCOP(=O)(c1ccccc1)C(O)c1ccc(Br)cc1 (stereo unspecified)	n	n	n	n	n	n
CN(C)N=Nc1ccc(/C=C2\C=Cc3ccccc32)cc1	n	n	u	14.1µM	x	x
Cc1cccc(C)c1N/C=C/c1onc(C)c1[N+](=O)[O-]	n	n	n	n	n	n
CCCCNc1c(-c2ccc(OC)c(SC(C)CC)c2)nc2cnccn12 (stereo unspecified)	u	n	25.9µM	u	n	n
CCCCc1ccc(C(=O)COC(=O)c2ccc3nc(C)c(C)nc3c2)cc1	n	n	u	u	x	x
Cc1ccn2c(NC(=O)c3cccc(Cl)c3)c(-c3ccccc3)nc2c1	u	n	23.1µM	u	x	x
COc1ccccc1NC(=O)Cn1c(=O)n(CCc2ccccc2)c(=O)c2c3c(sc21)CN(C(C)=O)CC3	u	n	16.4µM	16.4µM	x	x
CCCN1C(=O)SC(CC(=O)Nc2ccccc2)C1=O (stereo unspecified)	n	n	u	23µM	n	n
COc1ccc(C2Nc3ccccc3C(=O)N2Cc2ccccc2)cc1 (stereo unspecified)	n	n	u	u	n	n
Cc1ccc(OCC(=O)c2cc(C)n(-c3cc(C)on3)c2C)c([N+](=O)[O-])n1	u	n	u	10µM	n	n
COc1ccccc1-c1cc(C(F)(F)F)nc(S(C)(=O)=O)n1	u	n	5.8µM	3.66µM	u	18.4µM
C=CCN1c2ccccc2Sc2cnccc21	u	n	18µM	u	n	n
CC(C)(C)c1ccc(-c2cn(-c3ccc(Br)cc3)c3[n+]2CCCS3)cc1	10µM	n	0.18µM	0.16µM	23µM	8.2µM
CCOc1ccc(C(=S)NC2CCCCC2)cc1OCC	n	n	4.6µM	u	n	n
c1ccc(C(NCCNC(c2ccccc2)c2ccccc2)c2ccccc2)cc1	u	n	20.6µM	u	n	n

Bioassay records deposited in PubChem by National Center for Advancing Translational Sciences (NCATS).
